Screening results from PubChem.
HCMV antiviral: inhibitors of human cytomegalovirus. HFF cells, HCMV-luciferase reporter, 72 h; active compounds read low. activity change, negative = inhibition, % at 57.5 µM. actives 4.5% (n = 410,000). AID 1259415; in the data active = activity change below about -60%; inconclusive = no clear call, values can overlap the other calls; inactive = above about -39%; note: % is set by controls: 0 for no effect and ±100 for the full control effect
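Luciferase read-out from HCMV-luciferase-infected HFFs (MOI 1 PFU/cell) 72 h post infection at 37C; compounds added after 16 h cell attachment; activity normalized between buffer-only basal and Salinomycin (10uM) inhibitor controls.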
Shiga inhibitor: inhibitors of Shiga toxin in Vero cells | Vero cells, Shiga toxin protein synthesis inhibition reporter | inhibition, % at 38.7 µM | actives 9.2% (n = 290,000) | AID 2315; in the data active = inhibition mostly above about 28%, no sharp cut-off; inactive = mostly below about 43%; note: 0% is about no effect
Pf growth 96h: P. falciparum growth inhibition at 96 hours | P. falciparum luciferase reporter growth, 96 h | actives 6.9% (n = 320,000) | AID 504834 | Potency, µM (doses to about 28.7 µM), inactives show at the top dose activity change, negative = inhibition, most hits filed as inhibitors; note: potency is the fitted concentration of half-maximal effect; % is set by controls: 0 for no effect and ±100 for the full control effect
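Readout is luminescence from an integrated firefly luciferase in P. falciparum. Red cells, 2% hematocrit and 0.05% parasitemia final, were cultured with compound through two parasite generations (96 hours) at 37 C, 5% CO2.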
Pf growth 48h: P. falciparum growth inhibition at 48 hours (one generation); P. falciparum luciferase growth in erythrocytes, 48 h; Potency, µM (doses to about 28.7 µM), inactives show at the highest dose activity change, negative = inhibition, most hits filed as inhibitors; actives 5.9% (n = 310,000); note: potency is the fitted concentration of half-maximal effect; % is set by controls: 0 for no effect and ±100 for the full control effect
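Read-out is firefly luciferase luminescence from an integrated reporter in P. falciparum, so falling signal marks reduced parasite growth. Infected erythrocytes were at 2% hematocrit and 0.1% parasitemia (final) in Albumax-supplemented RPMI 1640.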
Cycloheximide cs: counter-screen hit for Shiga toxin inhibitors, cycloheximide; max response, %; cell reporter, cycloheximide protein synthesis inhibition counterscreen; actives 12% (n = 300,000); in the data active = max response mostly above about 13%, no sharp cut-off; inactive = mostly below about 14%; note: read at 38.3 µM for the half of the compounds with a filed dose; 0% is about no effect
Active calls of the source: *; ? = inconclusive; . = no result given; [ ] = another dose, or the depositor's remark. This is a sample that favours compounds with a hit; in the whole collection about 20% have one here. Unless noted, calls come from the whole dose curve; as a rule, active = well fitted inhibition curve with a large enough effect; inconclusive = small, poorly fitted or top-dose-only effect, or another doubt; inactive = no such curve, though single readings can be large or run the other way.

SMILES | HCMV antiviral | Shiga inhibitor | Pf growth 96h | Pf growth 48h | Cycloheximide cs
CS(=O)(=O)c1nc(S(=O)(=O)c2ccc(Cl)cc2)c(N2CCC3(CC2)OCCO3)s1 | ? | 4.7 | 2.94µM* | -13.1% | -1.5
COCc1nnc(NC(=O)c2sc3ccccc3c2Cl)s1 | 44.7 | 91.4* | ? | 66.2% | 43.5*
CCn1c(SCC(=O)Nc2nccs2)nnc1-c1ccccc1 | -13.8 | 14.2 | 11.6% | -17.0% | -3.0
CCOc1ccc(S(=O)(=O)N2CCCCC2)cc1NC(=O)Cc1cc(OC)c(OC)c(OC)c1 | -88.1* | . | . | . | .
COCc1ccc(C(=O)N2CCCC(N(C)CCc3ccccc3)C2)s1 (stereo not given) | 2.7 | . | . | . | .
O=C(CSc1nc2cc(Cl)ccc2o1)c1cccs1 | -4.1 | 43.4 | 2.5% | . | 23.2*
CN(c1ccccc1)S(=O)(=O)c1ccc(Cl)c(C(=O)Nc2ccc(-c3nc4ccccc4[nH]3)cc2)c1 | -32.2 | -8.4 | ? | ? | 1.9
CCOC(=O)c1sc(NC(=O)c2sccc2C)cc1C | 47.1 | 70.0* | -78.7% | . | 62.8*
CCc1ccc(NC(=O)CSc2nc(C)cs2)cc1 | 35.8 | . | . | . | .
Cc1ccc(OCC(=O)Nc2ccc3c(c2)CCC3)c([N+](=O)[O-])n1 | 4.3 | 66.7* | -0.4% | 36.7% | 39.9*
Cc1ccc(C)c(C(=O)C(C)Sc2nc3nn(-c4ccccc4)c(=O)c-3c3n2CCCCC3)c1 (stereo not given) | ? | -2.1 | 9.28µM* | ? | -1.7
COc1ccc(/C=C(/NC(=O)c2ccccc2Cl)C(=O)O)cc1 | -12.9 | -18.0 | 24.0% | 4.9% | -1.2
O=C(CSc1ccccn1)Nc1ccc2c(c1)C(=O)c1ccccc1C2=O | ? | 20.0 | 0.0% | 163.8% | 43.1*
CCOC(=O)N1C(=O)C[C@](Sc2ccc(OC)cc2)(c2nc(C)no2)[C@H]1c1ccc(OC)cc1 | -21.8 | . | . | . | .
CCOC(=O)C1CCN(C(=O)COC(=O)c2c(C)c(CC)nc3ccccc23)CC1 | 77.7 | . | . | . | .
COc1ccc(/C=N/NC(=O)c2cc(O)c(O)c(O)c2)cc1Cn1cc([N+](=O)[O-])cn1 | -14.8 | 28.0 | 9.4% | ? | 9.3
O=S(=O)(Nc1ccc2c(c1)nc1n2CCN(Cc2ccccc2)C1)c1ccccc1 | -96.1* | 111.5* | 38.8% | 66.2% | 116.7*
CCC(C)(C)NC(=O)C(c1ccc(F)cc1)N(Cc1ccccc1)C(=O)c1cnccn1 (stereo not given) | ? | 14.5 | 0.0% | ? | -1.1
CC1SC(=NC(=O)c2ccco2)NC1=O (stereo not given) | 12.4 | 21.1 | . | 38.7% | -0.5
NC(N)=Nc1cc2ccccc2c2ccccc12 | -83.4* | 17.9 | ? | ? | -1.6
CCCNc1oc(-c2cccc3ccccc23)nc1C#N | 29.2 | 69.4* | -2.9% | 44.2% | 21.6*
COC(=O)c1c(C)cc(C)n2c1nc1ccccc12 | 6.9 | -9.0 | 7.38µM* | 11.6% | 15.5
CCCOc1ccc(N2C(=O)CC(SCc3nc4ccccc4[nH]3)C2=O)cc1 (stereo not given) | -1.8 | -3.7 | 22.8% | 20.3% | -1.9
NCCCC[C@H](NC(=O)[C@@H]1CCCN1C(=O)[C@@H](N)CCCN=C(N)N)C(=O)N1CCC[C@H]1C(=O)N[C@@H](CCC(N)=O)C(=O)N[C@@H](CCC(N)=O)C(=O)N[C@@H](Cc1ccccc1)C(=O)O | . | -9.9 | . | . | -5.3
CS(=O)(=O)c1ccccc1C(=O)Nc1ccc(-c2nc3ccccc3[nH]2)cc1 | 37.4 | 42.2* | 85.1% | 85.3% | 19.2*
SMILES | HCMV antiviral | Shiga inhibitor | Pf growth 96h | Pf growth 48h | Cycloheximide cs
COc1ccc(-c2csc(NC(C)=O)n2)cc1OC | 37.1 | 20.3 | . | 28.9% | 21.2*
CCCN(CCC)C(=O)Cn1c(=O)n(-c2ccc(OC)cc2)c(=O)c2ccc(C(=O)NCc3ccc(C)cc3)cc21 | -35.8 | . | . | . | .
CC(=O)CSc1ncnc2c1cnn2-c1ccccc1 | 32.3 | 90.9* | -10.3%[5.75 µM] | 155.9% | 36.2*
Cn1c(=O)c2c(nc(Oc3ccccc3Cl)n2C)n(C)c1=O | -79.3* | -8.2 | -7.2% | -10.1% | -3.5
O=C1Nc2ccccc2N(O)N1c1ccc(S(=O)(=O)N2CCOCC2)cc1 | -3.8 | -9.8 | ? | -2.5% | -3.1
Cn1nnnc1SCc1ccc(C(=O)Nc2nccs2)cc1 | -30.4 | 51.2* | . | 67.3% | 37.5*
CCC(C)[C@H](NC(=O)[C@H](Cc1ccccc1)n1c(=O)[nH]c2ccccc2c1=O)C(=O)NCC1CCC(C(=O)O)CC1 (stereo not given in full) | -5.7 | -12.8 | 13.1µM* | -16.5% | -2.0
COc1ccc(-c2nnc(SCC(=O)c3cccs3)n2-c2ccc(Cl)cc2)cc1 | ? | 74.7* | 13.6% | ? | 40.0*
COC1=C(Br)C(=O)c2ncccc2C1=O | -69.0* | . | . | . | .
Cc1oncc1-c1csc(-c2ccccc2)n1 | -31.2 | 63.9* | 112.7% | 54.3% | 51.1*
Nc1ccc(-c2cnc3ccccc3n2)cc1 | 94.7 | . | . | . | .
c1ccc(OCCn2cnc3ccccc32)cc1 | -24.9 | 17.6 | -22.7% | 3.4% | 29.2*
